Fam108B inh = blocks mouse Fam108B hydrolase in RBBP9 counter-screen; 0.33% of 300,000 active; recombinant Fam108B, FP-Rh probe fluorescence polarization; inhibition, % at 9.51 µM; AID 1947;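 active means inhibition above the screen mean inhibition plus 3 SD, computed separately per campaign, cut at about 18% in these data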;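 further: inhibitors lower polarization as less probe binds the enzyme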
PAFAH1B2 inh = inhibitors of human PAFAH1B2; recombinant PAFAH1B2, FP-rhodamine activity probe, fluorescence polarization; 1.2% of 340,000 active; P68402; AID 492953; inhibition, % at 3.39 µM;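 active means inhibition above the mean of all tested compounds plus 3 SD, cut at about 24% in these data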;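 further: 0% = enzyme with DMSO and 100% = wells lacking PAFAH1B2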
Target sequence (P68402 whole entry, looked up): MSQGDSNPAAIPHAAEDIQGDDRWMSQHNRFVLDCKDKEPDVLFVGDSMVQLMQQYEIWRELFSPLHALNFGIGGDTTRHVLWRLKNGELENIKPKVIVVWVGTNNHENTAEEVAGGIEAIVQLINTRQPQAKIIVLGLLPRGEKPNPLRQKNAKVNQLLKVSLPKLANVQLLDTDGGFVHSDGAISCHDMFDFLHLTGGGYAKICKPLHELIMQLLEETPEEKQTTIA
pPAFAH FP inh = inhibitors of human plasma PAF acetylhydrolase (pPAFAH). Q13093. recombinant pPAFAH, FP-rhodamine probe fluorescence polarization. inhibition, % at 3.39 µM. 1.5% of 330,000 active. AID 463082;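 active means inhibition above the mean inhibition across the screen plus 3 SD, cut at about 25% in these data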;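 further: inhibitors block binding of the rhodamine activity-based probe so polarization drops; 0% = enzyme with DMSO and 100% = wells lacking pPAFAH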
PAFAH2 FP inh = inhibitors of human PAFAH2. recombinant PAFAH2, FP-rhodamine activity probe, fluorescence polarization. 0.99% of 340,000 active. inhibition, % at 3.39 µM;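 active means inhibition above the mean over all tested compounds plus 3 SD, cut at about 30% in these data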;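 further: inhibitors block probe labeling of enzyme so polarization drops; 0% = enzyme with DMSO and 100% = wells lacking PAFAH2 protein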
PME-1 inh = PME-1 (human) inhibition | inhibition, % at 5.9 µM | 0.53% of 320,000 active | Q9Y570 | AID 2130 | recombinant PME-1, FP-Rh probe fluorescence polarization;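 active means inhibition above the campaign mean of all compounds plus 3 SD, cut at about 26% in these data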;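 further: competitive labeling of PME-1 active site by serine hydrolase directed probe; 0% = PME-1 with DMSO and 100% = wells lacking PME-1 enzyme; inhibitors block probe labeling so polarization falls and inhibition rises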
Target sequence (Q9Y570 whole entry, looked up): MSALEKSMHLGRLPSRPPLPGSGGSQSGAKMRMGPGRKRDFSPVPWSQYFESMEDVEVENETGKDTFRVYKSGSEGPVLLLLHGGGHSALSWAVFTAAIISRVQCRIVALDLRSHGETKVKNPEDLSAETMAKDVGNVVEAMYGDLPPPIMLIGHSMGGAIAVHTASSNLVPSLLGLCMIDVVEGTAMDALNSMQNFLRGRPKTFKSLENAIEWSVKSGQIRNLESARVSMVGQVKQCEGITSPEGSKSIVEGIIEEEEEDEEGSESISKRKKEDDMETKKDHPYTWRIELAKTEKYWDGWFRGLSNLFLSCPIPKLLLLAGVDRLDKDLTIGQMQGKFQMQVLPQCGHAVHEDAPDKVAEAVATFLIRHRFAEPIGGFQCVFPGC
PAFAH1B3 inh = PAFAH1B3 (human) inhibition; 0.28% of 340,000 active; inhibition, % at 3.39 µM; recombinant PAFAH1B3, FP-rhodamine probe, fluorescence polarization; Q15102;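 active means inhibition above the screen-wide average of all tested compounds plus 3 SD, cut at about 25% in these data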;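 further: 0% = enzyme with DMSO only and 100% = wells lacking PAFAH1B3 protein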
Active calls of the source: *; x = no result given. An excerpt weighted towards active compounds, which were near 2.8% of everything screened.

SMILES	Fam108B inh	PAFAH1B2 inh	pPAFAH FP inh	PAFAH2 FP inh	PME-1 inh	PAFAH1B3 inh
O=C(CCCN1C(=O)/C(=C/c2cccs2)SC1=S)Nc1cc([N+](=O)[O-])ccc1O	2	4	30*	27	5	6
O=C(COC(=O)c1sc2cc(F)ccc2c1Cl)Nc1ncc(Cl)cc1Cl	-5	-4	31*	-13	-15	-11
O=[N+]([O-])c1cc(-c2cnc3ccccc3n2)ccc1Oc1ccc(Br)cc1	1	54*	5	-7	-4	2
CCC(C)c1ccc(OCC(=O)Nc2ccc(CN3CCOCC3)cc2)cc1 (stereo not drawn)	x	5	x	0	x	5
CC(=O)Nc1ccc(Nc2nc3ccccc3nc2NS(=O)(=O)c2ccc(Cl)c([N+](=O)[O-])c2)cc1	x	23	x	52*	x	31*
O=C(CSc1nnc(Cc2cccs2)n1C1CC1)NC1CCS(=O)(=O)C1 (stereo not drawn)	x	0	-1	5	4	3
COCCC(=O)N1CCC(C(=O)Nc2ccc(Oc3ccccc3)nc2)CC1	0	-1	0	3	-3	1
COc1ccc(-c2oc(=O)c3cc(OC)c(OC)cc3c2-c2ccc3c(c2)OCO3)cc1	x	0	27*	-6	x	-7
C#CCNc1cc(-c2ccccc2)nc2ncnn12	0	3	3	-31	-4	5
CCN(CC)c1ccc(C(=O)OCC(=O)NC(C)(C)C)cc1	-5	7	34*	81*	0	4
Cc1ccc(NC(=O)CNc2cccc(S(=O)(=O)N3CCCCC3)c2)cc1F	-2	-2	31*	-5	-2	2
O=C(O)/C=C/c1cn(-c2ccccc2)nc1-c1ccc(-c2ccc([N+](=O)[O-])cc2)o1	-11	6	-1	-1	27*	2
CC/C(C)=N/Oc1nc(C)cc(C)n1	0	4	3	5	-2	4
Clc1ccc(SCCCCn2ccnc2)cc1	1	71*	5	2	0	9
CN(C)C(=O)CSc1ccccc1C(=O)OCC(=O)NC1CC1	x	1	3	6	0	6
COc1ccccc1Nc1nc(-c2sc(N)nc2C)cs1	-1	7	27*	13	10	16
COc1ccc(CNC(=O)C2=CC(c3ccc(OC)cc3)=NS(=O)(=O)N2C)cc1	-1	-4	0	-1	5	3
CC1CCN(S(=O)(=O)c2ccc(NC(=O)CSc3nnnn3C)cc2)CC1	0	42*	2	-4	12	0
Nc1cc(C(=O)OCC(=O)NC(c2ccccc2)c2ccccc2)ccc1Cl	-6	6	0	-3	-7	4
O=C(CSc1ccc(Cl)cc1)NC1=NN(c2ccccc2)C(=O)C1	5	96*	32*	18	8	7
COC(=O)c1cc(NCc2c(F)cccc2Cl)ccc1N1CCOCC1	4	-2	30*	3	0	6
CCn1c(CSCc2ccc(F)cc2)nnc1SCC(=O)NCc1ccccc1	1	30*	4	0	-7	2
N#CC1=C(N)Oc2c(ccc3cccnc23)C1c1cccnc1 (stereo not drawn)	1	2	10	8	0	10
O=c1cc(-c2ccccc2Cl)oc2cccc(O)c12	1	-2	8	-3	-2	0
O=C(COC(=O)c1c(Cl)cccc1Cl)Nc1ccccc1Br	4	4	4	3	-2	-7
SMILES	Fam108B inh	PAFAH1B2 inh	pPAFAH FP inh	PAFAH2 FP inh	PME-1 inh	PAFAH1B3 inh
N/C(=N\OC(=O)CCCOc1ccccc1)c1ccc(Br)cc1	-3	81*	0	4	4	3
OCCSc1nnc(Nc2ccccc2)s1	1	1	25*	-7	-4	-1
CCCCN(C)CCNC(=O)CCn1nc(-c2ccc(C)cc2)ccc1=O	0	-1	6	3	2	-1
Cc1cccc(CCNS(=O)(=O)c2cc3c(cc2C)NC(=O)CO3)c1	4	3	2	1	3	5
CCc1ccccc1N(C(=O)c1snc(C(N)=O)c1N)C(C(=O)NCC1CCCO1)c1ccc(C)o1 (stereo not drawn)	-1	6	1	0	-6	5
Cc1ccc(S(=O)(=O)n2nc(-c3cccnc3)nc2N)cc1	-5	33*	1	6	5	0
Cc1cccc(Nc2nnc(SCC(O)=C(C#N)c3nc4ccccc4[nH]3)s2)c1	x	26*	x	4	x	10
CN1CCN(C2=C(Cl)C(=O)N(C3CCCCC3)C2=O)CC1	1	3	4	0	9	4
Cc1ccc([N+](=O)[O-])cc1-c1ccc(/C=C(\C#N)c2[nH]nc(N)c2C#N)o1	0	2	30*	22	-5	5
COc1cccc2c1C(=O)c1c(O)c3c(c(O)c1C2=O)CC(O)(C(C)=O)CC3OC1CC(N(C)C)C(O)C(C)O1 (stereo not drawn)	x	59*	x	62*	x	46*
Cc1c(C)c(C)c(C(=O)c2ccc(NC(=O)c3ccccc3C(=O)O)cc2)c(C)c1C	4	109*	-1	167*	-3	141*
CC(=O)NC(=S)NNC(=O)COc1ccc(Br)cc1	x	4	x	0	x	8
CCOc1ccccc1CNC(=O)CCNS(=O)(=O)c1ccc2[nH]c(=O)oc2c1	2	5	6	-1	4	2
CC(CC(=O)NCCc1ccc(Cl)cc1)S(=O)(=O)c1ccc2c(c1)NC(=O)CO2 (stereo not drawn)	0	30*	4	4	6	3
Cn1c(N)c(C(=O)CSc2nc(C3CC3)n(-c3ccccc3)n2)c(=O)[nH]c1=O	x	3	32*	7	4	3
CNC(=O)COc1coc(CN2CCN(c3ccc(OC)cc3)CC2)cc1=O	-3	-2	5	4	-2	12
CCOC(=O)CCCCC1C(CCCC(=O)OCC)C=NN1C (stereo not drawn)	x	4	x	6	x	10
Cc1ccc(S(=O)(=O)Nc2cc(=O)[nH]c(SCc3ccccc3Cl)n2)cc1	-1	-1	-9	-2	-10	5

Screens as filed in PubChem BioAssay.
